We go through five compounds from PubChem BioAssay.

Sequence of E3 ubiquitin-protein ligase XIAP (Homo sapiens) (P98170 whole entry, looked up): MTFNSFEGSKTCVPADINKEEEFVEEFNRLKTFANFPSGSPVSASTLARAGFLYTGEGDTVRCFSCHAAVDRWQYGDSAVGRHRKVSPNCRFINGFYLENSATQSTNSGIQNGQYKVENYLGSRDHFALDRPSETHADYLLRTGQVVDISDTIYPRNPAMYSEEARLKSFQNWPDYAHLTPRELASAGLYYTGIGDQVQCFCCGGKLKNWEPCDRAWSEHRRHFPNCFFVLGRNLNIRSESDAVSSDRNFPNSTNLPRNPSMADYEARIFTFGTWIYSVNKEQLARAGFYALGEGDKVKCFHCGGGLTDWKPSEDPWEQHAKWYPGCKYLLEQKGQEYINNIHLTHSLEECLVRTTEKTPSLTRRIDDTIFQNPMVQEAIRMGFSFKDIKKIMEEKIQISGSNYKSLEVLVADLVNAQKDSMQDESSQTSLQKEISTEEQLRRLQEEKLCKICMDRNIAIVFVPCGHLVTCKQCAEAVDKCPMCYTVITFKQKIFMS

This assay has as its target E3 ubiquitin-protein ligase XIAP (Homo sapiens) (UniProt P98170). As to the kind of experiment: XIAP binders, primary screen, biophysical, small-molecule microarray, fluorescence 635 nm (AID 1181).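 Further: score merges 667 nm emission and signal to noise over triplicate slides.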 The following applies: small-molecule microarray binding, higher = more signal.
`O=C1C2C=CC(C(O)c3ccco3)N(Nc3ccccc3F)C2C(=O)N1c1ccccc1` (stereo not given) registered a composite z-score of 0.318. Turning to `CC(C)(C)OC(=O)COc1cccc(C(=O)CCN2CCOCC2)c1`, the composite z-score is -0.203. Then `CS(=O)(=O)CCOC(=O)C1=CC(CCCO)=CC(c2ccc(CN3CCCC3)cc2)N(Cc2sc3ccccc3c2Cl)C=C1C(=O)OCCS(C)(=O)=O` (stereo not given), with -0.247; and `COC(=O)[C@@]1(Cc2ccc(F)cc2)[C@H]2c3cc(C(=O)N(C)C)n(CCc4ccc(OC)c(Br)c4)c3C[C@H]2CN1C(=O)c1ccccc1`, with -0.337. Then `COc1ccc([Si](C)(C)[C@@H]2[C@@H](CC(=O)N3Cc4ccccc4C[C@H]3CO)O[C@]3(C(=O)N(Cc4ccc(N5C(=O)c6cccc7cccc5c67)cc4)c4ccccc43)[C@H]2C)cc1`, with -0.0773.
